Assay results published in paper PMC12864922, “TDP-43 directly inhibits mRNA accumulation in neurites through modulation of mRNA stability”.
Over roughly 9,900 sequences, “r (bound/input frequency ratio)” has its median near 0.7; the highest 2% begin near 6.5. Shown is part of a subset that was picked to be rich in the highest values.

B1: ENSMUSG00000034801.154|Sos2|134:138;197:201;231:235 (ssRNA)
RNA: GGGAGUUCUACAGUCCGACGAUCGCUUCGAUAUCCGCAUGCUAUUGUUUGGUUUUUACAUCUAGGAGACUUAGGAAUAAUACCCACUGUUCUUAAACUCUUUGAGACCAUGUCUUAAAUGUCAGUAUUUGCUGCUGAAGACAAAAACGGAAAAUAGAAUGAAAUAAUAGAAUGCACACACAUUAUUAUUUUGUUAAAAUUAUAAACAGUUCUACAUAACCUGAUUAUAGAAGAAGGGCAACACAUCAUUAAGAUGUGCCUUUUGUUUUGCAGUCAUACGUGUUUAGCUAAUCAUUGUUUAGCUCUCUUGCGGUCGCACUAGUGUGGAAUUCUCGGGUGUCAAGG
B2: ENSMUSG00000028439.239|Fam219a|33:39;67:71;117:126;145:149 (ssRNA)
RNA: GGGAGUUCUACAGUCCGACGAUCGCUUCGAUAUCCGCAUGCUAUCACAGGAGUUUCUGCAAAAGACUAUGACAUCACACACACUGUGGUCUCACGAGGUACCUGGAGGUCAUACUGCACGGACAUGGGAAGUACGUGAAGAUUUAUUUCGGGAAAAGUGCACACACACAAGCUGUACUGGGUGUCAUCAUACCUGUUGCUUCUGCUGCUGGUCUGGUCUGAGGGAGGAAAGCUGAGGCUGUAGCUCAGUGAGAUGGUGGCUCUCCCAUGGCUGAAGACAAGUGCAAGCAGAGAGAGCCUCAGGCUCUUGCGGUCGCACUAGUGUGGAAUUCUCGGGUGUCAAGG
B3: ENSMUSG00000031028.61|Tub|157:169;187:191 (ssRNA)
RNA: GGGAGUUCUACAGUCCGACGAUCGCUUCGAUAUCCGCAUGCUAUCAGUCCCCUGCUGCAGUGGUGUUAUCACACCGGAAAGCCUCUUCACCUGGAGGUACAGAGGGAGAGGAAGCACAAGCCUGGCUGCUGUGGCUCAGCCAUCCACUCAGCCUACGAGUCAGAGACAGUGGGUGUCCCGGGAAGCAGGGGUACAGUGACACACACACAUACUACAGGGCACUCAAGCUCAUACUAGAAAAAGCUCUGGUGGUCAGCAGAAAGCACUCCCACUUCAAAAGGGCCCAUUAGGCCCAAAGGGGGUCUCUUGCGGUCGCACUAGUGUGGAAUUCUCGGGUGUCAAGG
B4: ENSMUSG00000032194.9|Kank2 (ssRNA)
RNA: GGGAGUUCUACAGUCCGACGAUCGCUUCGAUAUCCGCAUGCUAGAGUGAAUACAGGGAGGAGCCAGUGAGUCCCCCAGGACCCACCAGCCACAAGCCACGCAUCAAACCGUCCCUCCUCCAUCCCUCUGUCCCAUUCUGCCUCGGCAUUCCUCAGCCCCUGAACUUCCCUGAGGGAGCCCUGACAUCUACCAGGCUCAAGCUCCUGGAAGCCUUUCCCAGCACCCUGGGUUCAAAGCCAGAAAGCCAAGCUACAUUCUCCUCCCAGUUGGCACCAGUUGACAACGCCUUGGGUGUGGGUUUCUCUCUUGCGGUCGCACUAGUGUGGAAUUCUCGGGUGUCAAGG
B5: ENSMUSG00000061578.1396|Ksr2 (ssRNA)
RNA: GGGAGUUCUACAGUCCGACGAUCGCUUCGAUAUCCGCAUGCUAAAGUAUAUAUACCUAUAAAUGCUAUAUAUAUUAUAUAUGUGUAUAUACAUAAAGACUACUUCUUGUACAGCCCUCCACGGACCUCAGGCCCACUGUUUUCUCCAUGUCUGUCUGUACUGACUGUUGCAGAAUGAGCUGAUGUAUGAUCUUGAUUCUCCAUUUUCCUUCUGGACCACAUGUCUCUUCCUUUUCCUUUUUAGAUCUGUCUUGCUCUCUGUCUCUCUCACUCAUUGCCAACAUGUUGCUGGGAAAGAAUAUUUCUCUUGCGGUCGCACUAGUGUGGAAUUCUCGGGUGUCAAGG
B6: ENSMUSG00000043670.80|Diras1|67:72 (ssRNA)
RNA: GGGAGUUCUACAGUCCGACGAUCGCUUCGAUAUCCGCAUGCUACUGGCUAAGGAACUGCUCAUCCCAGUCAGGCCCAGAGAGGUUACCUUGCCUCUCCAUCUCUGUCCCACACACCCCAGCCAUGCCCACUGUCCCUGUCCCUCACAUUCUAUCACUGUGACCUCUGGGGAGUGCCCAUUGACCUCAUCUUCCUUCACUAAUAUCUUAUUUCUUUCACCUGAUCCUGUCCUUUCCCCGUGACCUCUGACCUGUGGCCUUCCCUGGGUCCAGAACACCCCUGUCCUCUCCUGUCUGCACACCAGCUCUUGCGGUCGCACUAGUGUGGAAUUCUCGGGUGUCAAGG
B7: ENSMUSG00000090935.729|Synj2bp (ssRNA)
RNA: GGGAGUUCUACAGUCCGACGAUCGCUUCGAUAUCCGCAUGCUAAUCAACCUCCAGUAACAUAUGUGGUUAGUAAGUGCUUCAGCUUGUGUAGCCAUUAAUAACCAAGUCAUAGGAUUGUGAAUCUAAAAUACUCCUGGGUAAAAUUUGUAUUAGAAUGGAAAAAAAAAUGAGGGUCAGAAAGGUGAGCUAACUUCAAGUUAGAUACUCCCCUCUAUUUUGGUCUCAAAUUUGUUUUAGUGUGUCCACAACAUGAAAACAUACAAAAACUAUAUUUUAAAAAUCAGUUUACUUUCAUCUUUUCUCUCUUGCGGUCGCACUAGUGUGGAAUUCUCGGGUGUCAAGG
B8: ENSMUSG00000022095.164|Fam160b2|44:48 (ssRNA)
RNA: GGGAGUUCUACAGUCCGACGAUCGCUUCGAUAUCCGCAUGCUAGGCUAGGCCGAGACACAAGCAGAUAGCUCUGGCAUUGUUCUUCCAUACUCCUCCAUGGCUGGGGCUGCUACCUCACCCGGCCUGAAUCUGUCUCAACCUGCAAGAGCACUCGGGCGGCGCCAGGCAUUACCUCACAACAGGCCUGCAGUUGUUGGCUUCCCUCCUGGGCAAGGAGGAGCAGGCCAGAGCCCCUUUUGCUUCCUUUUCCUGCCCAUGCCACCUCUCGAAGCCGGGCACAGGUUGCCAGGAGGUGACAUGAACUCUUGCGGUCGCACUAGUGUGGAAUUCUCGGGUGUCAAGG
B9: ENSMUSG00000004113.278|Cacna1b|87:91;151:155;229:260 (ssRNA)
RNA: GGGAGUUCUACAGUCCGACGAUCGCUUCGAUAUCCGCAUGCUAAAGUCAGGCCCCUGGCUUAGCACUAGAAAAAAUAAAACCUCAUGGCUGCUUUGCAAAGGGAAAACCCAUGCUCAGGAAGGUGUUCACACACCACAGAUAGCUGGGAGGCCACGAGAGAAAGGUUGCACACAGACAGGCAGGCACUCCUUGCACACGUCUCUCUGUUUUGAAACUUCUGAUGACUUCUUGGUGGCUUGUUGUCUUCUACCCCAUGUUUCUCACAGGAUCACACACACACACACACACACACACACACACACCUCUUGCGGUCGCACUAGUGUGGAAUUCUCGGGUGUCAAGG

Each binder was assayed against TDP-43 (Homo sapiens, UniProt Q13148 1-414) (assay: RNA Bind-n-Seq with designed 260-mer pool; 25 mM Tris-HCl, 150 mM KCl, 3 mM MgCl2, BSA (printed 500 mg/mL), 20 units/mL SUPERase IN; pH not stated; 500 nM RNA pool, 1 h, 4 C; TDP-43 5, 50, 500 nM; high values mean tight binding). Settings: protein: recombinant; tags: SBP (GST cleaved off with PreScission; pGEX-GST-SBP).
Procedure, shortened: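 The incubation lasted 1 h at 4 °C and used 500 nM of an in vitro-transcribed 260-nt 3′ UTR oligo pool with recombinant SBP-tagged TDP-43 at 5, 50 or 500 nM immobilized on streptavidin beads. It took place in 25 mM Tris-HCl, 150 mM KCl, 3 mM MgCl2, BSA and SUPERase IN. Bound RNA was washed, eluted with biotin, converted to cDNA, PCR-amplified and sequenced to give R, each oligo's normalized abundance in the bound sample divided by that in input. Two independent protein batches provided the duplicates.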

Sequence of TDP-43 (Q13148 whole entry): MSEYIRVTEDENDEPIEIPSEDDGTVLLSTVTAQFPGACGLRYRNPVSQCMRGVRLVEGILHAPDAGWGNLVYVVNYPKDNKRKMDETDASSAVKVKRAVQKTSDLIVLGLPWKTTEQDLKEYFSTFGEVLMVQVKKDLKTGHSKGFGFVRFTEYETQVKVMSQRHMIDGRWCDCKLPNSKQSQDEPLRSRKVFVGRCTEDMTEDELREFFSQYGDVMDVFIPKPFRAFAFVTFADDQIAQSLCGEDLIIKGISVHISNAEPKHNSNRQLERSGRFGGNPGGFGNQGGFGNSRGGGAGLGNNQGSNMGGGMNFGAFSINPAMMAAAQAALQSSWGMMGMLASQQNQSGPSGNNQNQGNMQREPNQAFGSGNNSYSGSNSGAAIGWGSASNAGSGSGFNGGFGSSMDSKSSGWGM

| Binder | binding signal |
| --- | --- |
| B1 | 0.018 R (bound/input frequency ratio) |
| B2 | 1.35 R (bound/input frequency ratio) |
| B3 | 0.59 R (bound/input frequency ratio) |
| B4 | 1.04 R (bound/input frequency ratio) |
| B5 | 0.176 R (bound/input frequency ratio) |
| B6 | 2.36 R (bound/input frequency ratio) |
| B7 | 0.0597 R (bound/input frequency ratio) |
| B8 | 0.529 R (bound/input frequency ratio) |
| B9 | 1.82 R (bound/input frequency ratio) |
